Measured values as given in PubChem BioAssay AID1508600 (Functional Genomics Laboratory (NCATS/FGL), 2020).
The whole screen tested about 53,000 sequences, of which about 3,700 (7%) were called active.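 The calls were made as follows: active = gene knockdowns whose robust z-score for IL-1 alpha signal is at least 2 or at most -2, so actives lie on both sides; inactive = the rest.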 The full list was thinned out, with actives kept by preference.

test: Components of the Cytosolic LPS Sensing Pathway: Gene Identification via Genome-wide siRNA Screen; details: RAW264.7 macrophages, IL-1a HTRF, actives lie on both sides, screened at 100 nM (by protocol), cells primed 5 h with Pam3CSK4 first;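 also: robust z of the log signal after scaling to non-targeting control siRNA wells of the plate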
Method in brief: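 Three distinct siRNAs per gene were tested singly at 100 nM in RAW264.7 macrophages. Following Pam3CSK4 priming and 24 hour LipidA transfection, IL-1a secretion was read by HTRF.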

| Sequence | z-score |
| --- | --- |
| GGAGGUCCCUUCUUCAGCUTT against Zfp410 | -1.19 (inactive) |
| ACCUUUUCAAAUCUGUGCGTT against Uts2b | -0.928 (inactive) |
| GGAUCACUGACUUUGAAUUTT against Mob2 | -0.654 (inactive) |
| GGUGGCAGACAUUUCAACATT against Ifi27 | 1.54 (inactive) |
| GCACUUAGACUAUUCCAGGTT against Tph2 | -0.118 (inactive) |
| GGAACUAUCCAGUAGGUAGTT against Mill2 | 0.846 (inactive) |
| GGUAUGCAGUGAAGAGGAUTT against Paqr9 | 2.52 (active) |
| GCCCUGAUGCAAGCUUGUGTT against Gprin3 | 0.193 (inactive) |
| GGUGGUUGAACAUAAGACUTT against Zfp688 | 1.27 (inactive) |
| GGAUAACCUAUCGAAUCUCTT against Dsg4 | 1.26 (inactive) |
| GGGAGUUGAGAAGACAUAATT against Lim2 | 0.223 (inactive) |
| GGACAUAAUCAAAGACAUCTT against Ddc | 1.15 (inactive) |
| CCUACUACACCACUUGGGUTT against Dpm2 | 0.365 (inactive) |
| GGUUAUUGAUGUGACGAUGTT against Rem2 | 1.36 (inactive) |
| GGAAGAAUCCACUUUGAACTT against Chil4 | 0.048 (inactive) |
| GCUUCUGAUUAACCUCCAGTT against Olfr1390 | -1.49 (inactive) |
| GGAGACUGUGGAUUUAAUUTT against Sult1a1 | 2.07 (active) |
| GGAACACCAUCAUCAGUCATT against Ephb2 | -0.448 (inactive) |
| CGAUACACUGGUGCCCUAUTT against Tmem201 | -0.158 (inactive) |
| GGCAAAAUAAAGCUUAAGGTT against Robo3 | -0.517 (inactive) |
| GGGAUACUACUUUCUAACATT against Rspo3 | 1.29 (inactive) |
| GCCCGAUAUUAUAACGGUGTT against Eomes | 2.97 (active) |
| CCACCUAUCAGGAUUCAACTT against Sf3b6 | -3.37 (active) |

| Sequence | z-score |
| --- | --- |
| GGCCAUCUUUGACAGUGCUTT against Dnah1 | 1.11 (inactive) |
| GGAAGUACUCUGAAGAUUCTT against Kdm5b | -1.83 (inactive) |
| GCUGAGGCAAUUUCAACUUTT against Ctla4 | 0.169 (inactive) |
| GGAAGCUCUUCAACUCUACTT against Vps4b | 2.06 (active) |
| GGUUCCUCAUUUGUAGAUGTT against D830050J10Rik | -1.19 (inactive) |
| GGCUACCAUGGACACAUCATT against Magea7-ps | -2.31 (active) |
| GCGAGAAAUUACCACCUUCTT against Klhl8 | -0.516 (inactive) |
| GGGAGAUGUAUGCUUGCUCTT against Evi2a | 0.934 (inactive) |
| GGGACACGAUGAGGAGUCATT against Cfap410 | -2.21 (active) |
| GGAGAAGAAGGGAAAGCAUTT against Tub | -1.4 (inactive) |
| GGACUAAAUAGGUUUACCATT against Alx1 | 1.26 (inactive) |
| GCUGUGUGCCACUUUAUGUTT against Ebna1bp2 | 0.583 (inactive) |
| CCUGAUACUAACAAGGAAATT against Afmid | -0.625 (inactive) |
| GGUGGUACGCAGACUAAAUTT against Ulk1 | 2.94 (active) |
| GUGACCUCAUCCAGAAAAUTT against Vmn1r190-ps | -0.613 (inactive) |
| CGGUCUAAAUUUCCGGUCATT against Elane | -0.205 (inactive) |
| GCAACUUGGCUACAAUUACTT against Dct | 0.987 (inactive) |
| GGAAUUUGAAACUUACGGCTT against Oc90 | 0.379 (inactive) |
| GGGAAUGACUCCACAUUGCTT against Limd1 | 2.01 (active) |
| GCCUAUUGUAAAUACAGGUTT against Bdnf | 0.6 (inactive) |
| CCAAAGGGAAGAGUUAUGCTT against Tmem126b | 2.34 (active) |
| GCCCACGUACAGAAAACAGTT against Aox2 | -1.72 (inactive) |
| GGCCUUGAAUGAGCAUCAUTT against Krr1 | 0.548 (inactive) |

| Sequence | z-score |
| --- | --- |
| GGCAAAUGGGAAGAAUUCCTT against Mep1b | 0.228 (inactive) |
| GGAAUCCUUGGACCUGAGGTT against Tnni3 | -2.11 (active) |
| GGAGAGUAUGGACAGUAUUTT against Pgc | 2.96 (active) |
| GCAGAGGGUUUUCCAAGCGTT against Ddx4 | -0.631 (inactive) |
| CCAUUACAGGGUUUUUUAUTT against Slc37a3 | -0.62 (inactive) |
| CGUGAAAAAGUUAGCAAGUTT against Tars2 | 0.198 (inactive) |
| GGCCUUGAUUCAAUUCAACTT against Tgm6 | 0.812 (inactive) |
| GCCUCAUUUGCUUCACUGUTT against Cd163l1 | 0.148 (inactive) |
| CCUCAAAUUUUGGGUCUCATT against Bcat2 | -1.48 (inactive) |
| CCGGGAAAUUCUGUUAGCCTT against Pla2g1b | -1.95 (inactive) |
| GGGUCACUUGGAUUGUGGATT against Tmx2 | -0.0195 (inactive) |
| GGUUAAGUGUGUUAAGUUCTT against Cipc | 1.48 (inactive) |
| GCCUUUGUGGACCAUCCAATT against Thy1 | -0.954 (inactive) |
| GGAAACCUGUUUGAUUUUGTT against Aasdhppt | 0.798 (inactive) |
| GGCCGUGUUAUCCAGAUUGTT against Prkcd | 1.43 (inactive) |
| GCUCCUGUAGACAGGUUAGTT against Serac1 | -1.39 (inactive) |
| GGCACACCUUUUGUUAGUGTT against Ywhag | -1.94 (inactive) |
| GGCGAUUUACAAGCUGAAGTT against Guca1b | 0.566 (inactive) |
| GGCCUUUAAGAGUUUCCAUTT against A230052G05Rik | 2.1 (active) |
| GGCGUAUACCGGGAAUCCUTT against Ndrg1 | -0.505 (inactive) |
| GGAAGACAAUCGCUGCGUGTT against Tet3 | 0.927 (inactive) |
| GGGUAUAUUUGGAACUACGTT against Ppa1 | -1.2 (inactive) |
| GGUCCUAACAUCCAGAGUGTT against Zfp438 | -1.06 (inactive) |
